Calls of active or inactive are those of the source. Rule for the calls: active = hit-call score of the fitted dose curve at least 0.9, where 1 is the maximum; inactive = score below 0.9.
Columns and labels:
Conditions in all cases: mRNA level, 48 h; actives raise or lower the signal
[1] = read-out: Apoptosis regulator Bcl-2 (Homo sapiens) (UniProt P10415); assay: LTEA_HepaRG_BCL2: Life Technologies and Expression Analysis (LTEA) Assay for Bcl-2 gene using HepaRG (AID 2283475)
Procedure, shortened: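 Differentiated HepaRG cells in serum-free induction medium were exposed for 48 h to eight half-log concentrations up to 100 uM in 0.5% DMSO, in duplicate. BCL2 mRNA was quantified by TaqMan qRT-PCR normalised to ACTB, GAPDH and POLR2A, with bidirectional fitting versus DMSO.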

[2] = read-out: Bcl-2 (BID) gene, BID (gene 637); assay: LTEA_HepaRG_BID: Life Technologies and Expression Analysis (LTEA) Assay for Bcl-2 (BID) gene using HepaRG (AID 2283476)
Procedure, shortened: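 Differentiated HepaRG cells in serum-free induction medium were exposed in duplicate for 48 h to eight half-log concentrations up to 100 uM in 0.5% DMSO. BID mRNA was quantified by qRT-PCR, normalized to ACTB, GAPDH and POLR2A.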

Caspase-3 (Homo sapiens) = Caspase-3 (Homo sapiens) (UniProt P42574); assay: LTEA_HepaRG_CASP3: Life Technologies and Expression Analysis (LTEA) Assay for cysteine-aspartic acid protease (CASP3) using HepaRG (AID 2283477)
Procedure, shortened: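 Differentiated human HepaRG cells in serum-free induction medium were exposed 48 h to 8-point half-log concentrations from 100 uM (0.5% DMSO vehicle). CASP3 mRNA was measured by qRT-PCR, normalised to ACTB, GAPDH and POLR2A, with bidirectional fitting against DMSO.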

[3] = read-out: Cytochrome P450 (CYP24A1), CYP24A1 (gene 1591); assay: LTEA_HepaRG_CYP24A1: Life Technologies and Expression Analysis (LTEA) Assay for Cytochrome P450 (CYP24A1) using HepaRG (AID 2283478)
Procedure, shortened: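 Differentiated HepaRG cells, pre-cultured 48 h, were exposed in duplicate for 48 h in serum-free induction medium to 8 half-log concentrations (top 100 uM, 0.5% DMSO). CYP24A1 mRNA was quantified by TaqMan qRT-PCR, normalized to ACTB/GAPDH/POLR2A, fitted bidirectionally versus DMSO.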

[4] = read-out: Cytochrome P450 (CYP1A2), CYP1A2 (gene 1544); assay: LTEA_HepaRG_CYP1A2: Life Technologies and Expression Analysis (LTEA) Assay for Cytochrome P450 (CYP1A2) using HepaRG (AID 2283479)
Procedure, shortened: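 Differentiated human HepaRG cells in serum-free induction medium were exposed in duplicate for 48 h to 8-point half-log concentrations up to 100 uM in 0.5% DMSO. CYP1A2 mRNA measured by qRT-PCR, normalized to ACTB, GAPDH, POLR2A; bidirectional fit vs DMSO.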

[5] = read-out: cysteine-aspartic acid protease (CASP8), CASP8 (gene 841); assay: LTEA_HepaRG_CASP8: Life Technologies and Expression Analysis (LTEA) Assay for cysteine-aspartic acid protease (CASP8) using HepaRG (AID 2283480)
Procedure, shortened: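 Differentiated human HepaRG cells, plated 48 h then switched to serum-free induction medium, were exposed in duplicate for 48 h to 8 half-log concentrations up to 100 uM in 0.5% DMSO. CASP8 mRNA was quantified by qRT-PCR, normalized to ACTB/GAPDH/POLR2A.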

[6] = read-out: Cytochrome P450 (CYP2B6), CYP2B6 (gene 1555); assay: LTEA_HepaRG_CYP2B6: Life Technologies and Expression Analysis (LTEA) Assay for Cytochrome P450 (CYP2B6) using HepaRG (AID 2283481)
Procedure, shortened: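 Differentiated HepaRG cells, serum-free induction medium, exposed 48 h in duplicate to 8-point half-log concentrations from 100 uM in 0.5% DMSO. CYP2B6 mRNA by qRT-PCR, normalized to ACTB, GAPDH, POLR2A; bidirectional fit versus DMSO.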

[7] = read-out: Cytochrome P450 2C19 (Homo sapiens) (UniProt P33261); assay: LTEA_HepaRG_CYP2C19: Life Technologies and Expression Analysis (LTEA) Assay for CYP2C19 using HepaRG (AID 2283482)
Procedure, shortened: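 Differentiated human HepaRG cells were exposed for 48 h in serum-free induction medium to 8 concentrations (top 100 uM, half-log steps, 0.5% DMSO). CYP2C19 mRNA was measured by qRT-PCR, normalized to ACTB/GAPDH/POLR2A, and fitted bidirectionally against DMSO.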

CYP2C8 (gene 1558) = assay: LTEA_HepaRG_CYP2C8: Life Technologies and Expression Analysis (LTEA) Assay for CYP2C8 using HepaRG (AID 2283483)
Procedure, shortened: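 Differentiated human HepaRG cells were exposed for 48 h in serum-free induction medium to eight half-log concentrations up to 100 uM in 0.5% DMSO, in duplicate. CYP2C8 mRNA was measured by TaqMan qRT-PCR, normalized to ACTB, GAPDH and POLR2A, and fitted bidirectionally against DMSO.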

[8] = read-out: Apolipoprotein A-V (APOA5) gene, APOA5 (gene 116519); assay: LTEA_HepaRG_APOA5: Life Technologies and Expression Analysis (LTEA) Assay for Apolipoprotein A-V (APOA5) gene using HepaRG (AID 2283474)
Procedure, shortened: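 Differentiated human HepaRG cells were exposed in duplicate for 48 h to eight half-log concentrations from 100 uM in 0.5% DMSO. APOA5 mRNA was quantified by TaqMan qRT-PCR, normalized to ACTB, GAPDH and POLR2A, and fitted bidirectionally against DMSO.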

Measured: AC50

Sequence of Apoptosis regulator Bcl-2 (Homo sapiens) (P10415 whole entry, looked up): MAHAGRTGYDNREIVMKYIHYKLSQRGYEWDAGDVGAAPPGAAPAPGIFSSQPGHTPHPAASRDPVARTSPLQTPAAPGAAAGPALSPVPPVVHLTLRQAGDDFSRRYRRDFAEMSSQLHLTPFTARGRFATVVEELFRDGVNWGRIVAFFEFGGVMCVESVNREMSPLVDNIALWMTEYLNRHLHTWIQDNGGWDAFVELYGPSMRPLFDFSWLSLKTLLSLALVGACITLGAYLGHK
Sequence of Caspase-3 (Homo sapiens) (P42574 whole entry, looked up): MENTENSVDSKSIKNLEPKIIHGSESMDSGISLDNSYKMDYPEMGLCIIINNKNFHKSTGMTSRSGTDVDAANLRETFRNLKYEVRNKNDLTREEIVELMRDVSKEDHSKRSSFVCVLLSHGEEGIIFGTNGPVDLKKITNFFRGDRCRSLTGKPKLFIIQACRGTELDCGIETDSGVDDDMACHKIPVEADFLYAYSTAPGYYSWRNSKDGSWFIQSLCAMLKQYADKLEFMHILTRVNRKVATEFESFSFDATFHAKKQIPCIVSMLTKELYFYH
Sequence of Cytochrome P450 2C19 (Homo sapiens) (P33261 whole entry, looked up): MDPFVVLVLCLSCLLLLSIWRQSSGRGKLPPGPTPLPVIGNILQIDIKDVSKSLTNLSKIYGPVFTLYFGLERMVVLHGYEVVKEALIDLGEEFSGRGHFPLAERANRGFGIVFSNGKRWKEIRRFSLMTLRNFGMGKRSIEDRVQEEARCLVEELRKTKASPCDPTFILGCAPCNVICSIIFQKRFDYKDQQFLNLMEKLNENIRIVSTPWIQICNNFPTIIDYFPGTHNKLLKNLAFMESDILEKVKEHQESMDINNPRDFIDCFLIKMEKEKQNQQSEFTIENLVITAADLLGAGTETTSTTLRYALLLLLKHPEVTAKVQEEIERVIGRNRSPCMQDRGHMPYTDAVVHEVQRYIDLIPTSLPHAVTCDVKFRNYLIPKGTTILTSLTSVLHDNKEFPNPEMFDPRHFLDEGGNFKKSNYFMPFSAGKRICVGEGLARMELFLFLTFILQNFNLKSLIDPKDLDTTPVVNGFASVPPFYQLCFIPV

CC[C@H](C)C(=O)O[C@H]1C[C@H](O)C=C2C=C[C@H](C)[C@H](CC[C@@H](O)C[C@@H](O)CC(=O)O)[C@H]21
active: [4] 3.09 µM
not listed: [8]
inactive: all other assays above

NC(N)=O
not listed: [8]
inactive: all other assays above

O=C(O)c1cccc(C(=O)O)c1
active: [4] 82.6 µM
inactive: all other assays above

C=CN1CCCC1=O
not listed: [3] | [4]
inactive: all other assays above

CCN(CC)C(=S)SSC(=S)N(CC)CC
active: [6] 16.8 µM
not listed: [3] | [4]
inactive: all other assays above

CCCOc1ccc(S(=O)(=O)N2CCN(CC)CC2)cc1-c1nc2c(CC)n(Cc3ccccn3)nc2c(=O)[nH]1
active: [4] 79.4 µM | [6] 5.14 µM | [7] 18.2 µM | CYP2C8 (gene 1558) 3.5 µM
inactive: all other assays above

CCOc1ccc2[nH]cc(C(=O)NCc3ccccc3)c(=O)c2n1
active: [1] 0.662 µM
not listed: [3] | [4]
inactive: all other assays above

NC(=O)N1c2ccccc2C=Cc2ccccc21
active: [6] 5.83 µM | [7] 15.9 µM
not listed: [3] | [4]
inactive: all other assays above

OCCOCCOCCO
not listed: [3]
inactive: all other assays above

O=C(NO)C1(NS(=O)(=O)c2ccc(Oc3ccc(F)cc3)cc2)CCOCC1
inactive: [8] | [1] | [2] | [5]
active: Caspase-3 (Homo sapiens) 50 µM | [6] 11.8 µM | [7] 12.8 µM | CYP2C8 (gene 1558) 90.7 µM

OCCNCCO
active: [6] 50 µM | [7] 50 µM
not listed: [3]
inactive: all other assays above

CCCCCCOC(=O)CC(CC(=O)OCCCCCC)(OC(=O)CCC)C(=O)OCCCCCC
active: [6] 12.3 µM
not listed: [4]
inactive: all other assays above

CC(C)C(=O)Nc1ccc([N+](=O)[O-])c(C(F)(F)F)c1
inactive: [2] | Caspase-3 (Homo sapiens) | [3] | [5]
active: [8] 65.9 µM | [1] 90.3 µM | [6] 63.2 µM | [7] 77.3 µM | CYP2C8 (gene 1558) 15.8 µM

Nc1ccn([C@@H]2O[C@H](CO)[C@@H](O)[C@@H]2O)c(=O)n1
not listed: [7]
inactive: all other assays above

c1ccc2cc3ccccc3cc2c1
active: [6] 13.2 µM
not listed: [4]
inactive: all other assays above

CC(C)c1nnc2ccc(-c3ocnc3-c3cc(F)ccc3F)cn12
active: [8] 56.3 µM | [6] 0.619 µM | [7] 91.6 µM | CYP2C8 (gene 1558) 82.6 µM
inactive: [1] | [2] | Caspase-3 (Homo sapiens) | [5]

C[C@@H](Oc1ccc(CNC(=O)c2cccnc2Oc2ccc3c(c2)OCO3)c(F)c1)C(=O)O
not listed: [4]
inactive: all other assays above

Cn1cc[nH]c1=S
not listed: [4]
inactive: all other assays above

O=C(O)c1ccc2c(c1)nc(C(=O)NC1CCN(C3CC3)CC1)n2Cc1cc(-c2ccc(Cl)s2)on1
not listed: [4]
inactive: all other assays above

COc1cc(C(C)C)c2c(c1)S(=O)(=O)N(COc1cc(=O)n3cccc(OCCN4CCCCC4)c3n1)C2=O
inactive: [2] | Caspase-3 (Homo sapiens) | [5]
active: [8] 22.6 µM | [1] 22.1 µM | [4] 20.2 µM | [6] 22.5 µM | [7] 19.3 µM | CYP2C8 (gene 1558) 19.9 µM

CCCC(CCC)C(=O)O
not listed: [3] | [4]
inactive: all other assays above

CC(C)CCCCCCOC(=O)C1CCCCC1C(=O)OCCCCCCC(C)C (stereo not drawn)
active: [8] 0.00316 µM | [2] 0.00316 µM | Caspase-3 (Homo sapiens) 0.00316 µM | [5] 0.00316 µM
inactive: [1] | [6] | [7] | CYP2C8 (gene 1558)

CCCCCCCCCCCCCCCCOS(=O)(=O)O
active: [7] 43.1 µM
inactive: all other assays above

C=CCc1cc(S(=O)(=O)c2ccc(O)c(CC=C)c2)ccc1O
active: [8] 89 µM | [6] 80.6 µM | [7] 95.4 µM | CYP2C8 (gene 1558) 97.2 µM
inactive: [1] | [2] | Caspase-3 (Homo sapiens) | [5]

NC(=O)NN=Cc1ccc([N+](=O)[O-])o1
active: [2] 0.267 µM
not listed: [3] | [4]
inactive: all other assays above

CCCCCCCCCC
active: [4] 50 µM
not listed: [8]
inactive: all other assays above

CC(C)CC(C)O (stereo not drawn)
active: [4] 50 µM
not listed: [1] | [3]
inactive: all other assays above

O=C(O)[C@H](O)[C@@H](O)C(=O)O
inactive: [8] | [1] | [2] | Caspase-3 (Homo sapiens) | [5]

OC[C@H]1O[C@@](CO)(O[C@H]2O[C@H](CO)[C@@H](O)[C@H](O)[C@H]2O)[C@@H](O)[C@@H]1O
not listed: [8]
inactive: all other assays above

COCc1nnc(-c2ccc[n+]([O-])c2)n1-c1c(Cl)c(Cl)cc2[nH]c(=O)c(=O)[nH]c12
active: [6] 14.6 µM
not listed: [3] | [4]
inactive: all other assays above

CCCCCCCCCCCCCCO
not listed: [3] | [4]
inactive: all other assays above

CCc1ccc(O)c(C(C)(C)C)c1
active: [2] 0.00367 µM
not listed: [3] | [4]
inactive: all other assays above
